Source: PubChem BioAssay AID652017 (The Scripps Research Institute Molecular Screening Center, 2013)
Screen size: about 370,000 compounds; about 3,800 (1%) were called active. The entries come from a sample that favours actives as a whole. A number with no mark means an inactive call. No stated cut-off is given here; in the data, active means activation above about 7.8%; inactive means the rest.

experiment: SMARCA2 (BRM) function activators, primary screen, cell-based, luminescence, high throughput (AID 652017); details: MG213 cells, MMTV-luciferase reporter, dexamethasone, overnight; at 9.1 µM; stronger effect = higher value;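 further: 0% = vehicle wells and 100% = reference activator wells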

SMILES | activation
O=S(=O)(Cc1ccccc1)c1nc2ccccc2n1Cc1ccccn1 | 7.86% (active)
COC(=O)c1ccc(NCc2cc(O)ccc2O)cc1 | 8.39% (active)
CCOc1cccc2c1OC1(CCCCC1)N1N=C(c3cccnc3)CC21 (stereo not given) | 8% (active)
COC(=O)c1cc2c(N)c(C(=O)c3ccc(Cl)cc3)sc2nc1C(OC)OC | -4.26%
O=C(NC1CCC1)c1ccc(C#CC2CC2)cn1 | 1.34%
Cn1cccc1/C=N/NC(=O)c1ccc(OC(F)(F)C(F)F)cc1 | 8.72% (active)
CCOC(=O)N1CCN(C(=O)C[C@H]2C[C@@]3(C(=O)OC)C(=C[C@H](C(C)(C)C)O[C@@H]3C)N(Cc3ccc(Cl)cc3Cl)C2=O)CC1 | -4.25%
O=C(NC1CCCC1)C1CSCCS(=O)(=O)N1Cc1ccccc1 (stereo not given) | -0.49%
CCC(NC(=O)C1C2C=CC3(CN(Cc4ccccc4)C(=O)C13)O2)c1ccccc1 (stereo not given) | -1.92%
Cc1noc(C)c1/C=N/Nc1ccc2ccccc2n1 | 9.44% (active)
CC(NC(=O)c1ccc(Cl)cc1)C(=O)N1CCCCC1 (stereo not given) | 0.9%
Cc1ccc(NC(=O)Cc2cccc(F)c2)c(S(=O)(=O)N2CCOCC2)c1 | -4.77%
COc1cccc(Cn2cc(COC(=O)Nc3ccc(F)cc3)nn2)c1 | -0.28%
COc1ccc(NC(=O)ON=C2c3ccccc3-c3ccccc32)cc1 | 3.56%
COc1ccc(Cl)cc1C(=O)NNC(=O)c1nc2nc(C)cc(C)n2n1 | -0.45%
Cc1ccc(NC(=S)NNC(=O)CSc2nnc(SCc3ccccc3Cl)s2)cc1 | -6.06%
COc1ccc(CCN2C(=O)CC(N3CCC(C(N)=O)CC3)C2=O)cc1OC (stereo not given) | -1.41%
Cc1cc(NS(=O)(=O)c2ccc(NC(=O)CSc3nnc(SCc4ccc(F)cc4)s3)cc2)nc(C)n1 | -5.48%
Cc1nc2ccccc2n1CC(=O)N/N=C/c1cccs1 | 0.43%
O=C(CN1CCCc2ccccc21)NCc1ccc(F)cc1 | 4.7%
O=S1(=O)CCC(NC(=S)SCc2ccccc2Br)C1 (stereo not given) | -1.67%
CCN(CC)C(=O)CSc1nnc(-c2ccc(S(=O)(=O)NCc3ccccc3Cl)cc2)o1 | -2.52%
Cc1ccsc1C(=O)NC1CCCCC1C (stereo not given) | -1.24%

SMILES | activation
O=C(Nc1ccc2nc3n(c(=O)c2c1)CCCC3)c1ccc(Cl)nc1 | -1.5%
Cc1ccc(OCCCCc2c(C)n[nH]c2C)cc1 | -4.25%
CCN(CC)CCOC(=O)c1ccc(NC(=O)CNC(=O)c2ccccc2)cc1 | -3.5%
COc1nc(N=C(N)N)nc2c(C)cccc12 | 5.28%
Fc1ccc(CNc2nc3ccccc3n3nnnc23)cc1 | 10.3% (active)
COc1ccccc1C(=O)CSc1nnc(-c2ccccn2)n1-c1ccccc1 | 5.55%
CCN(CC)C(=O)CC[C@H]1CC[C@]2(CCCN(Cc3ccc(Cl)cc3)C2)O1 | -0.46%
COc1cc(/C=N/NC(=O)c2ccccc2)ccc1OS(=O)(=O)c1ccccc1 | 11.6% (active)
CN(C)[C@H]1CCN(c2cccc3c2S(=O)(=O)N2CC[C@H](C2)O3)C1 | 0.57%
COc1ccc(C(=O)OCCN2CCN(C3CN(Cc4cn(Cc5ccccc5F)nn4)S(=O)(=O)C3)CC2)cc1OC (stereo not given) | -1.26%
CC1(C(=O)NS(=O)(=O)C2CC2)CCCN(C(=O)CSc2ccccc2)C1 (stereo not given) | 10.6% (active)
Cc1cc(=O)[nH]c(SCC(=O)Nc2ccc(Cl)cc2C)n1 | -2.94%
Cc1ccc(-c2nnc(SCC(=O)Nc3ccc(Oc4ccccc4)cc3)n2Cc2ccco2)cc1 | -4.83%
CCCCN(C)Cc1c(C)[nH]c2ccc(Cl)cc2c1=O | -3.5%
COC(=O)C[C@@H]1CC[C@H]2[C@@H](COc3ccc(NS(=O)(=O)CC(F)(F)F)cc3C(=O)N2C)O1 | -3.47%
CC1(C)CC(=O)C=C(NCCN2CCNCC2)C1 | -1.09%
COc1cccc(C(=O)Nc2nc3ccc(S(C)(=O)=O)cc3s2)c1 | 8.68% (active)
COc1ccc(-c2cc(NC=O)c3ncc(-c4cccc(C(=O)N(C)C)c4)n3c2)c(OC)c1 | -4.41%
O=C(CCCCCN1C(=O)C2C3C=CC(C3)C2C1=O)Nc1ccccc1 (stereo not given) | -2.37%
Cc1cc(C(=O)NNC(=S)NC(C)c2ccccc2)cs1 (stereo not given) | -0.96%
O=C(CSc1nc2ccccc2o1)N1CCN(c2ccc(Cl)cc2)CC1 | -2.94%
CN(C)c1nc(=Nc2cccc(Cl)c2)ss1 | 10.5% (active)
